PubChem BioAssay AID1159580 (chemical genetic matrix, 2015)
Screen size: about 5,500 compounds; about 2,000 (36%) were called active. Inconclusive results (about 18%) are left out. Cut-off read from the data, not from the text of the source: active = normalized growth mostly below about 0.91 (no sharp cut-off); inconclusive = no clear call, values can overlap the other calls; inactive = mostly above about 0.92. Some of the results follow.

Assay: chemical genetic growth profiling, strain panel (AID 1159580);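 note: tested at 20 µM; growth read once vehicle control cultures reached saturation at 30 °C; 1 = growth at the plate median or of vehicle wells; lower values mean less growth of the strain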
Details: S. cerevisiae deletion strains, growth OD
[1] = locus YAL013W, strain DEP1, stronger effect = lower value
[2] = locus YGR078C, strain PAC10, stronger effect = lower value
[3] = locus YJR075W, strain HOC1, stronger effect = lower value
[4] = locus YNL322C, strain KRE1, stronger effect = lower value
[5] = locus YPL055C, strain LGE1, stronger effect = lower value
[6] = locus YPL241C, strain CIN2, stronger effect = lower value
[7] = locus YHR030C, strain SLT2, stronger effect = lower value

Measured: normalized growth

COc1ccc2c(c1)C13CCCCC1C(C2)N(C)CC3 (stereo unspecified)
inactive: [1] 1.02 | locus YAL040C, strain CLN3, stronger effect = lower value 0.995 | locus YCL061C, strain MRC1 (second series), stronger effect = lower value 1 | locus YDR363W, strain ESC2, stronger effect = lower value 0.952 | locus YER002W, strain NOP16, stronger effect = lower value 1 | [2] 0.995 | locus YGR229C, strain SMI1, stronger effect = lower value 0.991 | [3] 0.985 | locus YNL128W, strain TEP1, stronger effect = lower value 1.01 | locus YNL175C, strain NOP13, stronger effect = lower value 1.01 | locus YNL197C, strain WHI3, stronger effect = lower value 1.01 | locus YNL224C, strain SQS1, stronger effect = lower value 1.01 | [4] 1 | locus YOR083W, strain WHI5 (second series), stronger effect = lower value 0.97 | [5] 0.967 | [6] 0.998

CC[C@@H](CO)NC(=O)[C@@H]1C=C2c3cccc4c3c(cn4C)C[C@H]2N(C)C1
inactive: [7] 1 | locus YHR079C, strain IRE1, stronger effect = lower value 0.989 | locus YJL095W, strain BCK1, stronger effect = lower value 0.981 | locus YJR066W, strain TOR1, stronger effect = lower value 0.926 | locus YLR113W, strain HOG1, stronger effect = lower value 1.02 | locus YNL183C, strain NPR1, stronger effect = lower value 0.928 | locus YOR231W, strain MKK1, stronger effect = lower value 1 | locus YPL256C, strain CLN2, stronger effect = lower value 0.973

CCOC(=O)CC(=O)CSc1nnc(N)s1
inactive: [1] 0.998 | locus YBR229C, strain ROT2, stronger effect = lower value 0.988 | locus YCL061C, strain MRC1, stronger effect = lower value 1.04 | locus YDL101C, strain DUN1, stronger effect = lower value 1.04 | locus YDR150W, strain NUM1, stronger effect = lower value 1 | locus YEL061C, strain CIN8, stronger effect = lower value 1 | [2] 1.02 | [7] 1.13 | locus YHR087W, strain rtc3, stronger effect = lower value 0.992 | locus YJR043C, strain POL32, stronger effect = lower value 1.06 | [3] 1.01 | locus YLR039C, strain RIC1, stronger effect = lower value 1 | locus YLR058C, strain SHM2 (second series), stronger effect = lower value 0.999 | locus YLR085C, strain ARP6, stronger effect = lower value 1.04 | locus YLR262C, strain YPT6, stronger effect = lower value 1.01 | locus YML094W, strain GIM5, stronger effect = lower value 1.02 | locus YMR219W, strain ESC1, stronger effect = lower value 1 | locus YMR263W, strain SAP30, stronger effect = lower value 1.02 | locus YMR307W, strain GAS1, stronger effect = lower value 0.985 | locus YNL153C, strain GIM3, stronger effect = lower value 1.05 | locus YNL298W, strain CLA4 (second series), stronger effect = lower value 1.05 | [4] 1.02 | locus YNR030W, strain Alg12, stronger effect = lower value 1.02 | locus YOL006C, strain TOP1, stronger effect = lower value 1.13 | [5] 0.978 | [6] 1.02 | locus YPR135W, strain CTF4, stronger effect = lower value 1.11
